Screens as filed in PubChem BioAssay.
Most compounds without a hit are left out; they make up all but 0.87% or so of the library.
TLR4 MyD88 comp – blocks binding of human TLR4 to MyD88; O00206+Q99836; HeLa CL3-4 TLR4/MyD88 BLA complementation, FRET ratio; inhibition, % at 8.4 µM; hit rate 0.18% among 200,000; AID 861; in the data active means inhibition above about 25%
NOD2 RIPK2 PPI – blocks binding of human NOD2 to RIPK2; O43353; CHO BLA complementation NOD2-RIPK2, CCF4 ratio; inhibition, % at 4.98 µM; hit rate 0.38% among 360,000; AID 624267; in the data active means inhibition above about 21%
Target sequence (O43353 whole entry, looked up): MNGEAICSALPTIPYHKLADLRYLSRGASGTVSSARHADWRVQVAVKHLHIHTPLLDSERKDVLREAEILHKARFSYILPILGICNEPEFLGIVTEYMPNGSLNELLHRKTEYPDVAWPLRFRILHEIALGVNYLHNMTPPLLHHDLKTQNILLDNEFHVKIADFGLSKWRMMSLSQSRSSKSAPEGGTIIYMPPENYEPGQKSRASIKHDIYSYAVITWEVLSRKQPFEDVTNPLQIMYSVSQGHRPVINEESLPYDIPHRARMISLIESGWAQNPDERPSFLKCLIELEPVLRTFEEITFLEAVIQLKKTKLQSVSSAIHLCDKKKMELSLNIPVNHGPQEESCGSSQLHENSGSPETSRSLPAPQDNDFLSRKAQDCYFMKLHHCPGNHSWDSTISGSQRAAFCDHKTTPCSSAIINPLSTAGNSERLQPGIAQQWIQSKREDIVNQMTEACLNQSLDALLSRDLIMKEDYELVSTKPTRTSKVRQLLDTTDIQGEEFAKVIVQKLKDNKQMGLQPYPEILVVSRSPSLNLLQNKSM
TLR9-MyD88 inh – TLR9-MyD88 interaction inhibition; inhibition, % at 4.98 µM; hit rate 0.21% among 340,000; CHO BLA complementation TLR9-MyD88, CCF4 FRET ratio; AID 504734;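 active means inhibition above the mean over all tested compounds plus 3 SD, cut at about 21% in these data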
IDE inh – cellular human IDE inhibition | inhibition, % at 5.59 µM | P14735 | hit rate 0.41% among 320,000 | HEK cells, FAbetaB cleavage, fluorescence polarization;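 active means percent inhibition above the average of all tested compounds plus 3 SD, set per screening campaign, cut at about 16% in these data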;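 further: IDE supplied by intact live HEK cells; FP after avidin binding of uncleaved biotin substrate so inhibition keeps polarization high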
IDE act – boosts human insulin-degrading enzyme activity in HEK cells. FAbeta-B cleavage, fluorescence polarization; 0% vehicle, 100% cell-free pure enzyme wells. AID 493087. activation, % at 5.96 µM. hit rate 0.073% among 340,000;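 active means activation above the mean of all tested compounds plus 3 SD, set per screening campaign, cut at about 17% in these data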
IDE cell inh cf – cellular human IDE inhibition, confirmation; shares compounds with IDE inh; HEK cells, FAbetaB cleavage, fluorescence polarization; inhibition, % at 5.59 µM; hit rate 51% among 1,200; AID 435028;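 active means mean inhibition across triplicate wells above the cutoff set by the earlier primary insulin-degrading enzyme screen, cut at about 16% in these data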
HEK cytotox – HEK cell cytotoxicity, counter-screen for IDE inhibitors; shares compounds with IDE inh; HEK293 cytotoxicity, ATP luminescence; inhibition, % at 5.59 µM; hit rate 28% among 1,200; in the data active means inhibition above about 22%
IDE FP artifact – counter-screen for IDE inhibitors: fluorescent artifacts; shares compounds with IDE inh; FP counterscreen for fluorescent artifacts, IDE probe project; IC50, µM; 30 tested, under 10 active; call rule not given here
TLR9-MyD88 conf – confirmation of human TLR9-MyD88 binding inhibitors | shares compounds with TLR9-MyD88 inh | CHO TLR9/MyD88 BLA complementation, CCF4 FRET ratio | inhibition, % at 4.98 µM | hit rate 51% among 680 | AID 540250;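 active means mean inhibition across three repeats above about 21% taken from the earlier screen, limit read from the data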;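 further: blue over green emission ratio reports constitutive TLR9 MyD88 association via BLA complementation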
BLA nonselective – counter-screen for TLR9-MyD88 inhibitors: non-selective beta-lactamase inhibitors | hit rate 7% among 680 | CHO-BLA cells, CCF4 FRET ratio, BLA reporter | shares compounds with TLR9-MyD88 inh | AID 540251 | inhibition, % at 4.98 µM;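 active means mean inhibition above a 50% cutoff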;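 further: counterscreen of TLR9-MyD88 hits on CMV-driven BLA in CHO-K1 cells; higher means less blue over green ratio so more BLA blockade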
TLR9 CHO cytotox – counter-screen for TLR9-MyD88 inhibitors: cytotoxicity in CHO cells. shares compounds with TLR9-MyD88 inh. luminescence. inhibition, % at 4.98 µM. hit rate 39% among 680. AID 588336; in the data active means inhibition above about 11%
Large screens that a line does not name were inactive (follow-up assays come after a bar, where shown).

COc1cc(/C=C2/SC(=S)N(C)C2=O)ccc1OC(=O)c1ccco1	IDE inh 24 | IDE cell inh cf 63 | HEK cytotox inactive
Cc1ccc(NC(=O)c2sc3nc(C)cc(C)c3c2N)cc1	IDE inh 21.4 (no result: TLR4 MyD88 comp) | IDE cell inh cf inactive | HEK cytotox inactive
O=S(=O)(Nc1nc2ccccc2nc1NCc1ccco1)c1ccc(F)cc1	none (no result: TLR4 MyD88 comp)
Cc1ccc(S(=O)(=O)N2C[C@H]3C(=O)C[C@@H](c4cccc(Cl)c4)N(S(=O)(=O)c4ccc(C)cc4)[C@H]3C[C@H]2c2ccccc2)cc1	none (no result: TLR4 MyD88 comp, IDE inh, IDE act)
Nc1c(SCCC(=O)O)ccc2c1C(=O)c1ccccc1C2=O	IDE inh 17 (no result: TLR4 MyD88 comp) | IDE cell inh cf inactive | HEK cytotox inactive
O=C1N/C(=N\S(=O)(=O)c2ccccc2)S/C1=C\c1cc([N+](=O)[O-])ccc1O	TLR9-MyD88 inh 25.4, IDE inh 49.9 (no result: TLR4 MyD88 comp) | IDE cell inh cf 70.3 | HEK cytotox inactive | TLR9-MyD88 conf inactive | BLA nonselective inactive | TLR9 CHO cytotox inactive
C#CCOCCOCCOCCNc1nc(N2CCOCC2)nc(N2CCN(C(=O)CCCCCCCCCCNC(=O)[C@H]([C@@H](C)CC)n3cc(CCCCN=C(N)N)nn3)CC2)n1	none (no result: TLR4 MyD88 comp)
Cc1ccc(Cn2c(SC(C)C(N)=O)nc3ccccc3c2=O)cc1 (configuration not stated)	none
Cc1cc(OCCSc2nnc(-c3cccs3)n2C)ccc1Cl	none
COc1cc(/C=C2\SC(N)=NC2=O)cc(Cl)c1O	IDE inh 25.6 (no result: TLR4 MyD88 comp) | IDE cell inh cf 46.6 | HEK cytotox inactive
COc1cc(/C=C2\SC(=S)N(NC(C)=O)C2=O)ccc1OC(=O)c1ccco1	IDE inh 22 (no result: TLR4 MyD88 comp) | IDE cell inh cf 66 | HEK cytotox inactive | IDE FP artifact inactive
O=C(N/N=C/c1c(O)n(-c2ccc(Cl)cn2)c(=O)c2ccccc12)c1ccncc1	TLR9-MyD88 inh 21.1, IDE inh 21.6 | IDE cell inh cf 37.8 | HEK cytotox inactive | TLR9-MyD88 conf inactive | BLA nonselective inactive | TLR9 CHO cytotox inactive
COc1cc(/C=C/C(=O)c2ccc3c(c2)OCO3)cc(Cl)c1O	TLR9-MyD88 inh 21.9, IDE inh 160.4 (no result: TLR4 MyD88 comp) | IDE cell inh cf 88.0 | HEK cytotox inactive | TLR9-MyD88 conf inactive | BLA nonselective inactive | TLR9 CHO cytotox inactive
Cn1c(=O)c2[nH]c(COc3ccc(C(C)(C)C)cc3)nc2n(C)c1=O	none (no result: TLR4 MyD88 comp)
CCOC(=O)c1ccc2nc(C)c(C)nc2c1	none (no result: TLR4 MyD88 comp)
O=C(NCc1ccccc1Br)c1cccc2c1C(=O)c1ccc(N3CCC(Cc4ccccc4)CC3)cc1S2(=O)=O	none (no result: TLR4 MyD88 comp)
CCN1CCN(Cc2c(O)ccc3c2O/C(=C\C=C\c2ccccc2OC)C3=O)CC1	IDE inh 32 | IDE cell inh cf 55 | HEK cytotox inactive
CCCS(=O)(=O)NC(=O)C1(C)CCN(C(=O)/C=C/c2ccccc2)C1 (configuration not stated)	none (no result: TLR4 MyD88 comp, TLR9-MyD88 inh, IDE inh, IDE act)
CCOC(=O)/C(=C\C=C1/Sc2cc(OCC)c(OCC)cc2N1CC)C(C)=O	IDE inh 127.8 | IDE cell inh cf 40.8 | HEK cytotox 34.6
Cc1ccc(C(=O)N2CCN(c3ccc(C(F)(F)F)cn3)CC2)o1	none (no result: TLR4 MyD88 comp)
Cc1ccc(OCCSc2nnc(-c3cccs3)n2C)cc1	IDE inh 20 | IDE cell inh cf inactive | HEK cytotox inactive
O=c1ncn(-c2cccc(Cl)c2)c2ccccc12	none (no result: TLR4 MyD88 comp)
Nc1c(C(=O)Nc2nccs2)sc2nc(-c3cccs3)cc(C(F)(F)F)c12	TLR9-MyD88 inh 21.7, IDE inh 19.9 | IDE cell inh cf 16.4 | HEK cytotox inactive | IDE FP artifact inactive | TLR9-MyD88 conf inactive | BLA nonselective inactive | TLR9 CHO cytotox inactive
CCOC(=O)CC1C(=O)NCCN1c1nc2ccc(C)cn2c(=O)c1/C=C1\SC(=S)N(CC(C)C)C1=O (configuration not stated)	IDE inh 56 (no result: TLR4 MyD88 comp) | IDE cell inh cf 58 | HEK cytotox inactive
O=C(Nc1ccc(-c2nc3ccccc3s2)cc1)c1cc(-n2cnnc2)ccc1Cl	IDE inh 22 | IDE cell inh cf inactive | HEK cytotox 67
O=C(NCC1CCCO1)c1cccc2c1C(=O)c1ccc(N3CCC(Cc4ccccc4)CC3)cc1S2(=O)=O (configuration not stated)	NOD2 RIPK2 PPI 50.9, TLR9-MyD88 inh 31.5, IDE inh 50.3 (no result: TLR4 MyD88 comp) | IDE cell inh cf 83.0 | HEK cytotox 50.0 | TLR9-MyD88 conf 23.4 | BLA nonselective inactive | TLR9 CHO cytotox inactive
Cc1cc(C)c2c(=O)n(CC(=O)N3CCC(N4CCCCC4)CC3)sc2n1	none
CCn1c(-c2ccc(-c3ccccc3)cc2)c[nH]c1=S	IDE inh 16.1 | IDE cell inh cf inactive | HEK cytotox inactive
N#C/C(=C\c1ccc(N2CCOCC2)o1)C(=O)Nc1ccc(O)cc1	IDE inh 58.6 (no result: TLR9-MyD88 inh, IDE act) | IDE cell inh cf 65.6 | HEK cytotox inactive
CC(=O)c1ccc(S(=O)(=O)N2CCN(C)CC2)cc1	none
O=C(N/C(=C\c1cccc([N+](=O)[O-])c1)C(=O)N1CCOCC1)c1ccco1	none (no result: TLR4 MyD88 comp)
Cc1nc(C)c(C(=O)O)s1	none (no result: TLR4 MyD88 comp)
CCOc1cc(N(CC)CC)ccc1/C=C(/C#N)c1nc2ccccc2[nH]1	IDE inh 107.7 | IDE cell inh cf 143.6 | HEK cytotox 28.9
Cc1c(NC(=O)/C(C#N)=C/c2ccc(-c3cc(Cl)ccc3Cl)o2)c(=O)n(-c2ccccc2)n1C	none
COc1ccc(-c2nnc3ccc(SCC(=O)Nc4nccs4)nn23)cc1OC	none
CCCCCCCN1CCC(=O)N([C@H](CO)c2ccccc2)CC1	none (no result: TLR4 MyD88 comp)
CCOC(=O)/C(=C/C=C1\Sc2cc(OCC)c(OCC)cc2N1CC)C(C)=O	IDE inh 163.1 | IDE cell inh cf 92.0 | HEK cytotox 24.7
COc1ccc(Cl)cc1NC(=O)CN(C)C(=O)Cc1ccc2c(c1)CCC2	IDE inh 18.4 (no result: TLR4 MyD88 comp) | IDE cell inh cf 19.1 | HEK cytotox inactive
CCC1CCCN1Cn1cnc2c([nH]c3ccc(C)cc32)c1=O (configuration not stated)	none
